# Experimental data taken from PubChem BioAssay (NCATS).
# Records with an inconclusive call do not appear. Values without a mark were called inactive. The source made the active and inactive calls. Calls follow the shape of the dose curve; as a rule, active = well fitted cell-killing curve with a large enough effect; inconclusive = small, poorly fitted or top-dose-only effect; inactive = flat fitted curve, though single readings scatter. Numbered stars: 1 amine (or outer) side, 2 acyl side, 3 side chain; on linkers, the order of the positions; unused ones are H or OH. Bridge positions count the residues as written; N and C are the ends. Square brackets hold non-standard residues; d marks the D form. Peptide text beside a SMILES is read from it. I, II: the chains in the order shown. Actinocin(9to1) = Cc1c2oc3c(C)ccc(C(=O)[*:1])c3nc-2c(C(=O)[*:2])c(N)c1=O; NMeV = CN[C@H](C(=O)O)C(C)C; Sar = CNCC(=O)O
# Assay: qHTS of pediatric cancer cell lines to identify multiple opportunities for drug repurposing: Primary screen for BT-12 cells (AID 1347101); also: nearly all actives have a fitted effect of over 25% in size
# Settings: BT-12 viability, CellTiter-Glo luminescence, 48 h; series mostly up to 57.3 µM; activity change, negative = cytotoxic: at the top concentration
# Source text: Drug repurposing or repositioning has been offered as a strategy for drug development in oncology programs. This approach has special potential for childhood cancers and other rare or orphan diseases, where the expected return on new drug development has been a disincentive to pharmaceuticals.
# In this project we exploit the poly-pharmacology of drugs to discover new indications via phenotypic screening of a panel of 19 well-characterized cell lines derived from solid tumors seen in children and adolescents. The goal is to identify approved drugs with previously unrecognized anticancer properties that has the potential to reveal new mechanisms and biological processes involved in carcinogenesis or drug resistance. We employed a titration-based paradigm (quantitative high-throughput screening or qHTS), where all compounds were tested at multiple concentrations for their effect on cell viability. Concentration-response curves (CRCs) were derived directly from the primary screen, and both potency and efficacy values were used to identify compounds with robust bioactivity profiles. We screened the NIH Chemical Genomics Center (NCGC) Pharmaceutical Collection (NPC) and Mechanism Interrogation Plate (MIPE) small molecule collections of approved and investigational compounds against these cell lines; and measured metabolically active cells after 48 hours of compound treatment as a proxy for cell viability.
# Assay Submitter: Nathalia J. Martinez, National Center for Advancing Translational Sciences, National Institutes of Health, Rockville, MD, USA; email: natalia.martinez@nih.gov
# [1] Shen, M et al. Quantitative high-throughput phenotypic screening of pediatric cancer cell lines identifies multiple opportunities for drug repurposing. Oncotarget 2017 Dec 19;9(4):4758-4772. PMID 29435139.
# The cells were obtained from University of North Carolina (UNC), Pediatric Preclinical Testing Program (PPT), and Coriell Institute (CI).
# qHTS cell viability assay:
# Cells were assayed in growth media at a density of 500-1,000 cells/well. Five microliters of cells were dispensed into 1,536-well, white, solid-bottom, TC-treated plates (Greiner Bio One) using a multidrop dispenser and incubated at 37 degrees C, 5% CO2, under a humidified atmosphere for 5 hours. Twenty-three nanoliters of compounds and controls (neutral control DMSO or positive control bortezomib at final concentration of 2.3 µM) were subsequently transferred by Kalypsys pintool. For primary screens, the MIPE collection was tested at 11-point dilutions (final concentrations range from 0.78 nM to 46 µM) and the NPC collection at 8-point dilutions (final concentrations range from 0.59 nM to 46 µM). Compounds tested in follow-up screens were assayed at 11-point dilutions. Cells were incubated for 48 hours, followed by addition of 3 µL of CellTiter-Glo (Promega). After a 15 min incubation at room temperature, samples were analyzed for luminescence intensity using a ViewLux High-throughput CCD imager equipped with clear filters.
# Potency is read from the fitted curve at half-maximal effect.
Compound,"activity change, negative = cytotoxic",Potency
COc1cc2c(cc1OC)C(=O)C(CC1CCN(Cc3ccccc3)CC1)C2 (stereo not given),0.697%,
CCOc1ccc(NC(=O)CC(C)O)cc1 (stereo not given),-5.52%,
c1ccc(CNCCNCc2ccccc2)cc1,1.31%,
"Cc1c2oc3c(C)ccc(C(=O)N[C@@H]4C(=O)N[C@H](C(C)C)C(=O)N5CCC[C@H]5C(=O)N(C)CC(=O)N(C)[C@@H](C(C)C)C(=O)O[C@@H]4C)c3nc-2c(C(=O)N[C@@H]2C(=O)N[C@H](C(C)C)C(=O)N3CCC[C@H]3C(=O)N(C)CC(=O)N(C)[C@@H](C(C)C)C(=O)O[C@@H]2C)c(N)c1=O (I: T[dV]P[Sar][NMeV] / II: T[dV]P[Sar][NMeV]; ester I:1-I:C, II:1-II:C; linker I:N-II:N via Actinocin(9to1))",,0.0069 µM (active)
COc1cc2c(cc1OC)[C@@H]1CC(=O)[C@@H](CC(C)C)CN1CC2,4.27%,
CCCCCCCCCCCCCCCC[N+](C)(C)CCN(Cc1ccc(OC)cc1)c1ncccn1,,7.77 µM (active)
NCCCC[C@H](N[C@@H](CCc1ccccc1)C(=O)O)C(=O)N1CCC[C@H]1C(=O)O,15.2%,
CNCC[C@@H](Oc1ccccc1C)c1ccccc1,-2.63%,
COc1cccc2c1C(=O)c1c(O)c3c(c(O)c1C2=O)C[C@@](O)(C(=O)CO)C[C@@H]3O[C@H]1C[C@H](N)[C@H](O)[C@H](C)O1,,1.38 µM (active)
CC(=O)Nc1c(I)cc(I)c(C(=O)O)c1I,0.327%,
O=C(OCC(O)CO)c1ccccc1Nc1ccnc2cc(Cl)ccc12 (stereo not given),-14.4%,
CN(C)CCOc1ccccc1Cc1ccccc1,-13.3%,
CN(C)C(=S)SC(=S)N(C)C,,1.23 µM (active)
CCN1CCN(c2cc3c(cc2F)c(=O)c(C(=O)O)cn3C2CC2)CC1,4.61%,
CC1(C)OC[C@@H](COC(=O)CCc2ccc(OC[C@@H](O)CNCCNC(=O)N3CCOCC3)cc2)O1,3.78%,
Nc1ccc(/C=C/c2ccc(N)cc2S(=O)(=O)O)c(S(=O)(=O)O)c1,16.8% [at 0.745 µM],
Cc1cc(O)c(C(C)C)cc1Cl,9.8%,
CC1=C(C(=O)O)N2C(=O)[C@@H](NC(=O)[C@H](N)c3ccc(O)cc3)[C@H]2SC1,8.49%,
CN1[C@@H]2CC[C@H]1CC(OC(=O)c1c[nH]c3ccccc13)C2 (stereo not given in full),0.906%,
CC(=O)OCC(=O)[C@@]1(O)CC[C@H]2[C@@H]3CCC4=CC(=O)C=C[C@]4(C)[C@H]3[C@@H](O)C[C@@]21C,-7.97%,

Compound,"activity change, negative = cytotoxic",Potency
CCCCCC=CCC=CCCCCCCCC(=O)OCC,3.61%,
CC1(C)O[C@@H]2[C@@H](CO[C@@]3(COS(N)(=O)=O)OC(C)(C)O[C@@H]23)O1,13.6%,
O=c1[nH]c(=O)n([C@H]2C[C@H](O)[C@@H](CO)O2)cc1C(F)(F)F,,13.8 µM (active)
CCCOC(C(=O)OC1CCN(C)CC1)(c1ccccc1)c1ccccc1,-25.2%,
CCC(=O)c1c(O)cc(O)cc1O,10.2%,
NCCc1ccn[nH]1,11.3%,
CCOC(=O)OC(C)OC1=C(C(=O)Nc2ccccn2)N(C)S(=O)(=O)c2ccccc21 (stereo not given),4.23%,
OCc1ccccc1O,10.9%,
CCCCC(=O)O[C@]1(C(=O)CO)CC[C@H]2[C@@H]3CCC4=CC(=O)CC[C@]4(C)[C@H]3[C@@H](O)C[C@@]21C,4.01%,
Cc1nc2n(c(=O)c1CCN1CCC(c3noc4cc(F)ccc34)CC1)CCC[C@H]2O,2.75% [at 20.1 µM],
O=C1c2ccccc2C(=O)C1c1ccccc1,15%,
CCn1cc(C(=O)O)c(=O)c2cnc(N3CCCC3)nc21,1.9% [at 11.5 µM],
N[C@H](Cc1c[nH]c2ccccc12)C(=O)O,7.21%,
CN1CCN(C(c2ccccc2)c2ccccc2)CC1,-7.17%,
Cc1ccc(O)c2ncccc12,,11 µM (active)
CC(O)C(=O)O (stereo not given),11.2%,
C[n+]1c2cc(N)ccc2cc2ccc(N)cc21 (tested in a mixture with another compound),,3.89 µM (active)
Cc1onc(-c2c(Cl)cccc2Cl)c1C(=O)N[C@@H]1C(=O)N2[C@@H]1SC(C)(C)[C@@H]2C(=O)O,8.7%,
CC(=O)Oc1ccc(C(c2ccc(OC(C)=O)cc2)c2ccccn2)cc1,-12.1%,
C[C@@H]1C[C@H]2[C@@H]3CCC4=CC(=O)C=C[C@]4(C)[C@@]3(F)[C@@H](O)C[C@]2(C)[C@H]1C(=O)CO,-4.97%,
